# Source: PubChem (National Center for Advancing Translational Sciences (NCATS))
# KB-V1 cytotox = kills drug-selected multidrug resistant KB-V1 cells; Potency, µM (titrated, usually from 46.1 µM), actives largely listed as cytotoxic; hit rate 3.4% among 400,000; AID 1347076; KB-V1 MDR cells viability, CellTiter-Glo, 72 h; further: on the % scale 0 is the no-effect control and ±100 the full control effect; nearly all actives have a fitted effect of over 60% in size
#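 Cytotoxicity via CellTiter-Glo luminescence after 72 h compound exposure at 37 degrees C. Cells: drug-selected KB-V1 line, DMEM phenol-red free plus 10% FBS. Compounds tested at multiple concentrations; normalized data fitted to concentration-effect curves.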
# SW480 rereplic = induces DNA re-replication in SW480 colon adenocarcinoma cells; hit rate 1.8% among 340,000; SW480 DNA re-replication, Hoechst DNA content imaging, 48 h; AID 624297; Potency, µM (top dose mostly 46.1 µM), for the others: at the highest dose re-replication activation, hits mostly activators; further: % of control where 0% means no effect; nearly all actives have a fitted effect of over 55% in size
#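 SW480 cells exposed to compounds for 48 hr at 37 C, 5% CO2, then Hoechst-stained 40 min. Nuclear DNA content imaged by fluorescence scanning (405 nm excitation, 500-530 nm emission); re-replication scored as increased high-intensity nuclei.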
# KB-3-1 cytotox = kills parental KB-3-1 adenocarcinoma cells; KB-3-1 viability, CellTiter-Glo ATP luminescence, 72 h; Potency, µM (doses to about 46.1 µM), most hits filed as cytotoxic; hit rate 1.4% among 400,000; further: on the % scale 0 is the no-effect control and ±100 the full control effect; nearly all actives have a fitted effect of over 60% in size
#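 Screening of KB-3-1 cells (DMEM, 10% FBS, phenol-red free) ran from lowest to highest compound concentration; after 72 h at 37 °C viability was read luminescently and curves fitted.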
# MCF10A rerep = induces DNA re-replication in MCF 10a normal breast cells; MCF 10A DNA re-replication, Hoechst nuclear intensity, 48 h; Potency, µM (top dose mostly 46.1 µM), for inactives: at the highest dose activity, positive = re-replication, hits mostly activators; hit rate 2.9% among 350,000; further: % of control where 0% means no effect; nearly all actives have a fitted effect of over 50% in size
# ELG1 repair inh = blocks ELG1-dependent DNA repair in HEK293T cells | HEK293T ELG1-luciferase reporter, luminescence, 16 h; DNA damage induced by 5-fluorouridine | Potency, µM (top dose mostly 46.1 µM), inactives show top-dose activity change, negative = inhibition, hits mostly inhibitors | hit rate 2.3% among 330,000 | AID 504467; further: on the % scale 0 is the no-effect control and ±100 the full control effect; nearly all actives have a fitted effect of over 55% in size
#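 In this reporter screen, reduction of luminescence relative to DMSO vehicle indicated activity. Compounds and 5-fluorouridine were added together to 2,000 cells per well, incubated for 16 hr at 37 °C, then developed with ONE-Glo.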
# The depositor's hits bear a star; i = inactive; u = inconclusive; x = no result given; [ ] = another dose, or the depositor's remark. This is a sample that favours compounds with a hit; in the whole collection about 8.1% have one here. The call rests on the fitted dose curve; in most records, active means well fitted curve in the direction sought with a large enough effect; inconclusive means small, poorly fitted or top-dose-only effect, or another doubt; inactive means no such curve, though single readings can be large; an effect the other way counts as inactive or inconclusive. Potency means the concentration at half of the fitted maximal effect.
SMILES,KB-V1 cytotox,SW480 rereplic,KB-3-1 cytotox,MCF10A rerep,ELG1 repair inh
Cc1ccc(N=Cc2c(C)[nH]n(-c3nc4ccccc4[nH]3)c2=O)cc1,6.5µM*,-2%,8.2µM*,0%,27%
COc1ccc2c(c1)c(=O)oc1c(C)c(OC(C)C(=O)NCC3CCC(C(=O)O)CC3)ccc12 (stereo not drawn),i,-26%,i,-2%,0%
Cc1cc(NC(=O)CSc2nc(C(C)(C)C)nc3ccccc23)no1,u,u,i,u,2%
Cc1cc(C)c2cc(C)c(SCC(=O)NCc3ccco3)nc2c1,i,u,u,u,u
Cc1cccc(OCc2nnc(SCC(=O)N3CCCC3)n2C)c1,i,-9%,i,0%,1%
CN(C(=O)CSc1nc2c(c(=O)[nH]1)CCCC2)C1CCCCC1,16µM*,-1%,i,u,18%
C=CCn1c2ccccc2c2nnc(SCCCn3c(=O)[nH]c4ccccc43)nc21,u,-2%[9.22 µM],u,21µM*,u
COc1ccc(CN(C)C(=O)c2cccc(NC(=O)CC3SC(N4CCCCC4)=NC3=O)c2)c(OC)c1 (stereo not drawn),i,6.5µM*,16µM*,u,x
CCCN1C(=O)c2cc(C(=O)Nc3cccc(C(C)=O)c3)ccc2C1Nc1cccc(C(C)=O)c1 (stereo not drawn),u,5%,i,9%,16µM*
CCn1ncc(/C=C/C(=O)Nc2c(C)nn(Cc3ccc(Cl)cc3Cl)c2C)c1C,i,10µM*,i,4%,-24%
C=CCn1c2ccccc2n2nc(C)c(=O)nc12,i,-2%,i,6%,-14%
CCCn1nc(NC(=O)COC)c2cc3cc(C)ccc3nc21,i,0%,i,2%,28%
C=CCN(c1ccccc1)S(=O)(=O)c1cccc(C(=O)Nc2nc3ccccc3[nH]2)c1,i,7%,i,26%,23µM*
CC(C)CN(CC(C)C)C(=O)Cc1coc2ccc3ccccc3c12,23µM*,16%[9.22 µM],u,u,x
CCOC(=O)N1CCN(C(=O)c2oc3ccc(S(=O)(=O)N4CC(C)CC(C)C4)cc3c2C)CC1 (stereo not drawn),u,0%,i,6%,u
CCOCCCn1c(=N)c(C(=O)NCC2CCCO2)cc2c(=O)n3cccc(C)c3nc21 (stereo not drawn),i,x,i,x,x
COC(=O)[C@@]12C[C@@H](CC(=O)NCc3ccc(OC)c(OC)c3)C(=O)N(Cc3ccc4c(c3)OCO4)C1=CCC(C)(C)C2,u,x,i,x,x
CC(C(=O)Nc1ccccc1C(F)(F)F)n1nnc2sc3c(c2c1=O)CCCC3 (stereo not drawn),i,x,i,x,x
CC(NC(=O)c1cc(F)c(F)cc1Cl)c1ccncc1 (stereo not drawn),u,-8%,i,9%,8%
CC(C)Nc1nc(Cl)nc(N(C#N)CN2C(=O)c3ccccc3C2=O)n1,i,u,u,16µM*,u
Cc1cc(-c2nnc(-c3ccccc3)c(-c3ccccc3)n2)c(C)o1,i,u,i,u,-21%
Cc1ccc(S(=O)(=O)N2CCN(C(=O)COC(=O)CCc3ccccc3)CC2)c(C)c1,i,-17%,i,-4%,9%
Cc1[nH]c2ccccc2c1C(=O)CN1C(=O)NC(C)(c2ccc(Cl)cc2Cl)C1=O (stereo not drawn),u,1%,u,u,-5%
CN1CCN(NC(=O)c2ccc(S(=O)(=O)N3CC4(C)CC3CC(C)(C)C4)cc2)CC1 (stereo not drawn),i,18µM*,i,u,u
O=C(Nc1ccc(F)c(Cl)c1)c1cc(C2CCCCN2C(=O)CCCc2ccccc2)on1 (stereo not drawn),i,x,i,x,x
SMILES,KB-V1 cytotox,SW480 rereplic,KB-3-1 cytotox,MCF10A rerep,ELG1 repair inh
CN(CC(=O)Nc1cccc(F)c1)CC(=O)Nc1cccc(S(=O)(=O)N2CCCCCC2)c1,18µM*,-9%,u,16%,u
Cc1ccc(-c2ccc(C(=O)O)c(C)n2)cc1,i,2.3µM*,i,-47%,-1%
CCN(CC)S(=O)(=O)c1ccc(N2CCOCC2)c(NC(=O)Cc2ccccc2F)c1,i,-3%,i,15%,18µM*
CC(=O)N1CCN(Cc2nc3cc(NC(=O)c4ccc(Cl)cc4)ccc3n2C)CC1,u,3%,i,5%,21µM*
O=C(O)c1ccc(OCc2occc2C(=O)O)cc1,i,-2%,i,-12%,x
NNc1ncnc2scc(-c3ccc(Cl)cc3)c12,u,-4%,16µM*,u,-12%
CCOc1ccc(S(=O)(=O)N2CCOCC2)cc1NC(=O)CSCc1ccc(C)cc1,u,u,18µM*,u,-28%
CC(=O)Nc1ccc(-c2ccnc3c2CC(C(=O)NCc2ccccc2)O3)cc1 (stereo not drawn),1.3µM*,x,0.065µM*,x,x
N#C/C(=C/c1ccc(-c2cc([N+](=O)[O-])ccc2Cl)o1)C(N)=O,12µM*,u,i,u,-10%
CC1(C)Cc2ccccc2-c2nnc(SCC(=O)N3CCc4ccccc43)n21,4.1µM*,7%,i,1%,u
COCc1c(Br)c(C)nc(OCC(=O)N/N=C/c2ccco2)c1C#N,i,-8%,i,12%,11%
CCOC(=O)[C@]12CCC=C1N(CCC1=CCCCC1)C(=O)[C@H](CC(=O)NCC1CCCCC1)C2,u,x,i,x,x
COc1cc(-n2c(N)c(C(=O)NCc3ccco3)c3nc4ccccc4nc32)cc(OC)c1OC,i,12µM*,i,9.2µM*,-8%
CSc1nn(Cc2ccc(Cl)cc2)c(N(C(C)=O)C(C)=O)c1S(=O)(=O)c1ccccc1,i,x,i,x,x
CN(Cc1ccc(Cl)cc1Cl)C(=O)c1cccc(S(=O)(=O)NCc2ccccc2)c1,5.2µM*,-4%,u,3%,x
Cc1cc(-c2cccs2)c2c(N)c(C(=O)c3ccc4c(c3)OCO4)sc2n1,6.5µM*,1.3µM*,u,15µM*,u
O=C(COC(=O)C1CC1)NCCc1ccc(Cl)cc1,i,3.7µM*,i,1%,20%
Cc1ccc(NC(=O)CNC(=O)OCc2ccccc2)cc1C,i,-4%,i,1%,-16%
COc1ccc(CN2CCN(CC(O)Cn3c4ccccc4c4ccccc43)CC2)cc1 (stereo not drawn),6.5µM*,u,u,u,-9%
Cc1ccc(S(=O)(=O)N2CCC(C(=O)Nc3ccc(S(=O)(=O)N4CCOCC4)cc3)CC2)cc1,16µM*,3%,23µM*,6%,x
COc1ccc(CCN2CC(C(=O)OC(C)C(=O)Nc3cccc(Cl)c3)CC2=O)cc1OC (stereo not drawn),u,-11%,i,9%,3%
COC(=O)[C@@]12C[C@@H](CC(=O)NCc3cccc(C(F)(F)F)c3)C(=O)N(CCc3ccc(OC)c(OC)c3)C1=CCC(C)(C)C2,16µM*,x,u,x,x
